Assay outcomes as filed in PubChem.
UGM FP inh: Mtb UDP-galactopyranose mutase inhibition; inhibition, % at 10 µM; P9WIQ1; purified UGM, fluorescence polarization probe displacement; 320,000 compounds, 0.06% hits; AID 504406; in the data active = inhibition above about 10%, passing the limit was not always enough
GDH-TPI counter-1: inhibits GDH-TPI coupling enzymes, artifact for Mtb FBA screen; GDH-TPI coupled enzyme counterscreen, NADH absorbance; inhibition, % at 4.8 µM; 360,000 compounds, 1.2% hits; AID 588335; in the data active = inhibition above about 30%;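 note: 0% = DMSO wells and 100% = wells lacking the enzyme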
Mtb FBA inh: Mtb fructose-bisphosphate aldolase inhibition | P9WQA3 | purified M. tuberculosis FBA, fluorescence read-out | inhibition, % at 1 µM | 360,000 compounds, 2.3% hits | AID 588726;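 note: 0% = vehicle and 100% = reference inhibitor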
Target sequence (P9WQA3 whole entry, looked up): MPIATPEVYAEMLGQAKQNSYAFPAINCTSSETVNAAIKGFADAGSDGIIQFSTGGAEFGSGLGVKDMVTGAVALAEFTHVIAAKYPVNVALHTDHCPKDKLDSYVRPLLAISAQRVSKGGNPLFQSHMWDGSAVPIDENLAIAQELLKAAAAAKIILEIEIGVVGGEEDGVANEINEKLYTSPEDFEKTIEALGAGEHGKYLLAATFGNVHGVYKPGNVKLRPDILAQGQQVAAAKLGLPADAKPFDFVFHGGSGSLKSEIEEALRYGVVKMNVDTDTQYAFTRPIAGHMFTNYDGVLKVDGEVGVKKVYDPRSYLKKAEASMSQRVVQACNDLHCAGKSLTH
Rv3671c protease: inhibits the M. tuberculosis serine protease Rv3671c. P9WHR9. inhibition, % at 5.96 µM. 320,000 compounds, 0.048% hits; in the data active = inhibition above about 38%;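 note: extracellular domain of Rv3671c used as enzyme; 0% = enzyme with DMSO and 100% = no enzyme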
RecA splice inh: inhibitors of M. tuberculosis RecA intein splicing; P9WHJ3; cell-free RecA intein splicing, fluorescence; inhibition, % (no concentration beside the values); 290,000 compounds, 0.75% hits; AID 2221; in the data active = inhibition above about 30%;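 note: 0% = vehicle wells and 100% = reference inhibitor control wells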
Mtb bLac sens: beta-lactam sensitization of Mtb H37Rv; M. tuberculosis H37Rv growth with meropenem, percent inhibition; inhibition, % at 25 µM; 330,000 compounds, 0.27% hits; AID 434955; call rule not given here;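 note: growth measured after seven days incubation then overnight dye step; 0% = bacteria only wells and 100% = bacteria with antibiotic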
Mtb FBA confirm: Mtb FBA inhibition, confirmed; AID 651616; inhibition, % at 1 µM; 5,600 compounds, 78% hits; purified M. tuberculosis FBA, fluorescence read-out; shares compounds with Mtb FBA inh;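 note: 0% = vehicle wells and 100% = reference inhibitor wells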
GDH-TPI counter-2: counter-screen for M. tuberculosis FBA inhibitors: GDH-TPI coupled enzyme inhibition. AID 652141. 5,600 compounds, 81% hits. inhibition, % at 1 µM. GDH-TPI coupled enzyme counterscreen, fluorescence. shares compounds with Mtb FBA inh; in the data active = inhibition above about 10%
* hit, by the source's call; u = inconclusive; x = no result given; + = active, no number. Only some compounds are listed: those with a hit (about 4% of all), similar ones and a draw of the others. Cut-off read from the data, not from the text of the source, unless noted: active = inhibition above about 27%; inactive = the rest.

SMILES	UGM FP inh	GDH-TPI counter-1	Mtb FBA inh	Rv3671c protease	RecA splice inh	Mtb bLac sens	Mtb FBA confirm	GDH-TPI counter-2
Cc1ccc(S(=O)(=O)NC(=O)C2(C)CCN2C(=O)COc2ccc(Cl)cc2)nc1 (centres undefined)	x	12.4	3.4	x	x	x	x	x
O=C1CCC([N+](=O)[O-])C(c2ccc(-c3ccccc3)cc2)N1 (centres undefined)	1.3	-1.1	1.9	2.8	0.9	-8.6	x	x
CC(=O)Nc1cc(-c2ccc(F)cc2)cn2c(-c3ccc(F)cc3)cnc12	x	3.6	6.0	x	x	x	x	x
O=C(Nc1cccc(-c2cnc3ccccc3n2)c1)c1ccccc1	-3.0	22.6	0.4	0.7	-0.6	-3.5	x	x
C#CCOc1ccc(C2C3=C(CCCC3=O)N(CC(=O)O)C3=C2C(=O)CCC3)cc1Br	-0.3	2.9	90.7*	-3.7	-451.0	-5.3	153.3*	130.7*
O=C(COc1ccc2c(-c3ccccc3)cc(=O)oc2c1)NC(Cc1c[nH]c2ccccc12)C(=O)O (centres undefined)	-1.1	10.3	0.3	-3.0	x	-10.0	x	x
Cc1noc(C)c1NC(=O)N(C)C[C@@H]1Oc2ccc(NC(=O)Cc3cn(C)c4ccccc34)cc2CC(=O)N([C@H](C)CO)C[C@@H]1C	6.1	9.0	1.9	-1.9	x	-5.3	x	x
CC(=O)Nc1cc(S(=O)(=O)Nc2ccccc2)c(C)cc1C	-1.3	18.0	0.2	-1.9	-0.1	1.4	x	x
CC1=C(C(=O)N(C)C)CC(CC(=O)NCCCCc2ccccc2)C(=O)N1Cc1ccc(C(C)(C)C)cc1 (centres undefined)	x	5.2	-0.7	x	x	x	x	x
Cc1cc(N2CCC(C)CC2)nc2ccc(N3C(=O)CCC3=O)cc12	2.8	10.4	58.7*	1.1	2.9	-11.8	98.4*	79.5*
Cc1cccc2c1-c1sc(C(=O)N3CCCCC3)cc1CO2	0.3	10.9	42.2*	-7.5	5.1	u	10.9	19.1*
O=C(O)COc1ccc2c3c(c(=O)oc2c1)CCC3	1.1	6.0	96.3*	5.0	-3.2	-8.4	71.8*	47.2*
CCN(c1ccccc1)S(=O)(=O)c1cc(C(=O)OCC(=O)c2c(N)n(C)c(=O)n(C)c2=O)ccc1C	x	3.8	-1.7	x	x	x	x	x
O=c1[nH]c(=O)n(Cc2ccccc2)c2nc(-c3ccc(C(F)(F)F)cc3)n(CCO)c12	1.7	6.2	68.5*	5.2	-4.5	0.6	134.3*	114.7*
CCCCc1cc(=O)oc2cc(C)cc(OCC(=O)N3C[C@H]4C[C@@H](C3)c3cccc(=O)n3C4)c12	4.4	12.8	42.3*	-0.3	x	-6.6	51.2*	37.7*
Cc1cc(C)c2c(N)c(C(=O)NN3CC(=O)N(c4ccccc4)CC3=O)sc2n1	-2.0	2.2	57.0*	8.0	-21.5	2.9	187.9*	128.7*
CC(=O)Nc1cc(-c2ccc(C(=O)N3CCOCC3)cc2)cn2c(-c3ccc(S(C)(=O)=O)cc3)cnc12	x	10.7	27.7*	x	x	x	+	+
Cc1cc(=O)oc2cc(OCC(=O)OCC(=O)NC(C)C)ccc12	-2.6	12.6	48.2*	2.7	x	-7.7	106.9*	84.9*
Cc1cc(-c2ccccc2)[nH]c(=O)c1S(=O)(=O)c1ccc(Cl)cc1	-0.8	-2.8	20.2	-1.6	0.8	u	x	x
Oc1ccccc1-c1cnc2cccnn12	x	15.5	-1.4	x	x	x	x	x
COC(=O)c1cccc(NC(=O)C(C)(C)C)c1	0.4	7.7	36.4*	-2.6	-0.6	-1.3	+	+
CCOCCCNC(=O)c1cccc(OC2CCN(S(C)(=O)=O)CC2)c1	-1.5	12.4	-0.3	-11.1	-0.8	-6.0	x	x
Cc1nn(CCc2nn[nH]n2)c2nc(-c3ccccc3)cc(C(F)(F)F)c12	0.9	5.5	39.8*	-6.4	-0.6	40.3	+	163.9*
CC1=CC(=O)Nc2ncccc2O1	x	19.5	60.8*	x	x	x	83.8*	75.9*
CCN(Cc1ccccc1)CC(O)COC(c1ccc(OC)cc1)c1ccc(OC)cc1 (centres undefined)	-2.2	0.0	0.4	-9.9	-0.4	69.3	x	x
Cc1cc(C)n2nc(-c3ccsc3-n3c(C)ccc3C)cc2n1	-3.3	3.9	46.2*	-12.7	-3.1	-0.6	61.2*	26.6*
CC[C@@H]1C(c2cccc(C)c2)=NN(c2ccccc2)[C@H]1C(=O)N1CCOC1=O	x	10.4	4.4	x	x	x	x	x
N#Cc1c2ccccc2nc2ccccc12	-7.5	-2.2	27.6*	1.0	-1.8	95.0	181.9*	116.7*
O=C(COc1ccc2c3c(c(=O)oc2c1)CCC3)N[C@@H](CSCc1ccccc1)C(=O)O	0.3	11.8	10.4	4.4	0.1	-8.1	x	x
